Experimental data taken from PubChem BioAssay (EPA / NIEHS).
Where “and” joins values, the source holds several entries; their conditions need not be identical. Equal values may be shown once. Results filed as inconclusive are left out. A structure can be active in one record and inactive in another. Calls of active or inactive are those of the source. How the source made its calls, unless noted: active means hit-call score of the fitted dose curve at least 0.9, where 1 is the maximum; inconclusive means response in the unintended direction; inactive means score below 0.9.

Assays:
[1] = ATG_TCF_b_cat_CIS: Attagene CIS-FACTORIAL HepG2 Assay for human T-Cell-Factor with beta-catenin (TCF/b-cat) (AID 2282965; active means hit-call score of the fitted dose curve at least 0.9, where 1 is the maximum; inactive means score below 0.9); conditions: HepG2 TCF/beta-catenin cis-reporter transcription, actives raise or lower the signal
In short: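 Measured: reporter mRNA in HepG2 transiently transfected with cis-promoter reporter units, 24 h after chemical addition. Fitting was bidirectional, DMSO as negative control.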

[2] = ATG_TAL_CIS: Attagene CIS-FACTORIAL HepG2 Assay for human TAL Basal Promoter (AID 2282966; active means hit-call score of the fitted dose curve at least 0.9, where 1 is the maximum; inactive means score below 0.9;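 further: background control endpoint measuring basal TAL promoter reporter mRNA not a specific factor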); conditions: HepG2 Attagene cis-factorial TAL promoter reporter; actives raise or lower the signal
In short: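 In this cell-based multiplex, HepG2 liver cells bearing cis-promoter reporter constructs are dosed for 24 hours. Total RNA is reverse-transcribed and amplified, labelled fragments are sized by capillary electrophoresis, and signal changes are fitted bidirectionally versus DMSO.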

[3] = ATG_TGFb_CIS: Attagene CIS-FACTORIAL HepG2 Assay for human Transforming Growth Factor (TGF) (AID 2282967; active means hit-call score of the fitted dose curve at least 0.9, where 1 is the maximum; inactive means score below 0.9); conditions: HepG2 Attagene CIS TGFb reporter, mRNA transcription; actives raise or lower the signal
In short: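 HepG2 cells transiently transfected with cis-promoter-driven multiplexed reporter units; 24 h compound exposure. Reporter mRNA measured by RT-PCR, 6-FAM labeling, HpaI digestion and capillary electrophoresis; bidirectional fit versus DMSO baseline.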

[4] = ATG_VDRE_CIS: Attagene CIS-FACTORIAL HepG2 Assay for human Vitamin D Receptor Element (VDRE) (AID 2282968; active means hit-call score of the fitted dose curve at least 0.9, where 1 is the maximum; inactive means score below 0.9); conditions: HepG2 VDRE cis-reporter transcription, actives raise or lower the signal
In short: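 Reporter mRNA induction, quantified by capillary electrophoresis of fluorescently labelled RT-PCR products, was read 24 h after dosing HepG2 cells carrying transiently transfected cis-regulated reporter units; gain or loss relative to DMSO.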

[5] = biological target: Nuclear receptor subfamily 1 group I member 3 (Homo sapiens) (UniProt Q14994); experiment: ATG_CAR_TRANS: Attagene TRANS-FACTORIAL HepG2 Assay for human Constitutive Androstane Receptor (CAR) (AID 2282969); conditions: HepG2 Attagene TRANS-FACTORIAL CAR reporter;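 further: activators raise reporter mRNA above DMSO so AC50 marks induction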
Nuclear receptor subfamily 1 group I member 3 (Homo sapiens), sequence (Q14994 whole entry, looked up, the tested form may be a part): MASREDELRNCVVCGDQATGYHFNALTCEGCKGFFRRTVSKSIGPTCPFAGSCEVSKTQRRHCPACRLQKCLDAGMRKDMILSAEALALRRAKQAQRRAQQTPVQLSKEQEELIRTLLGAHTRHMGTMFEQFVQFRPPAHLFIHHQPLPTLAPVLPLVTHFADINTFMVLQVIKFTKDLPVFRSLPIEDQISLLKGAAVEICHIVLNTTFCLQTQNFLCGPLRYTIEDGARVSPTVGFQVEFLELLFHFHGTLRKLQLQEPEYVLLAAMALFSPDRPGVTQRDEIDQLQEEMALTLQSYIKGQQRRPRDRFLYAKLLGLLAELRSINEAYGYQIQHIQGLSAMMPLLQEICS
In short: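 Readout is reporter mRNA induction, quantified by fluorescent primer extension and capillary electrophoresis after RT-PCR. Cells were HepG2 transiently carrying chimeric NR-Gal4 constructs with GAL4-UAS reporters, treated for 24 h; activity scored upward from DMSO.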

[6] = biological target: Estrogen receptor (Homo sapiens) (UniProt P03372); experiment: ATG_ERa_TRANS: Attagene TRANS-FACTORIAL HepG2 Assay for human Estrogen Receptor alpha (ERa) (AID 2282970); conditions: HepG2 Attagene TRANS ERa GAL4 reporter, mRNA
Estrogen receptor (Homo sapiens), sequence (P03372 whole entry, looked up, the tested form may be a part): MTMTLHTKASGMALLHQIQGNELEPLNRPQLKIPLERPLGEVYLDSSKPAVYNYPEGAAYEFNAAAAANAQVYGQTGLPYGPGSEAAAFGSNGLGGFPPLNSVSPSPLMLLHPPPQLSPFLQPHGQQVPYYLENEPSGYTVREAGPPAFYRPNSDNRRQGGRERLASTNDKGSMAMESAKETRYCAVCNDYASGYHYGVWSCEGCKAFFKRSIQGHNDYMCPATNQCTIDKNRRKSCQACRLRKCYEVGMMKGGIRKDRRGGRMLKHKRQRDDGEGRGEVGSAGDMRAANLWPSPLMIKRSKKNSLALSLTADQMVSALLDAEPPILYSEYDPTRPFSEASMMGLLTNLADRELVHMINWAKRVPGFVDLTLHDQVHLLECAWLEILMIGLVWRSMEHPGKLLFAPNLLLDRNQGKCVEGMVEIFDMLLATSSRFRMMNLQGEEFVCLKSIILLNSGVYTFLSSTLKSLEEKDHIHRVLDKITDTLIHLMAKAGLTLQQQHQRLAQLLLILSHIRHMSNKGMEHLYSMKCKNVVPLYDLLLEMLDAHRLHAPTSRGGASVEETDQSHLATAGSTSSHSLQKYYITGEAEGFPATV
In short: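 After 24 h of compound treatment, RNA from HepG2 cells bearing transfected GAL4-UAS reporter constructs is converted to cDNA, amplified and fluorescently labelled. Capillary electrophoresis resolves the ERa-linked reporter; DMSO serves as negative control.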

[7] = biological target: X-box-binding protein 1 (Homo sapiens) (UniProt P17861); experiment: ATG_Xbp1_CIS: Attagene CIS-FACTORIAL HepG2 Assay for human X-box Binding Protein 1 (XBP1) (AID 2282972; active means hit-call score of the fitted dose curve at least 0.9, where 1 is the maximum; inactive means score below 0.9); conditions: HepG2 XBP1 cis-element reporter, Attagene multiplex; actives raise or lower the signal
X-box-binding protein 1 (Homo sapiens), sequence (P17861 whole entry, looked up): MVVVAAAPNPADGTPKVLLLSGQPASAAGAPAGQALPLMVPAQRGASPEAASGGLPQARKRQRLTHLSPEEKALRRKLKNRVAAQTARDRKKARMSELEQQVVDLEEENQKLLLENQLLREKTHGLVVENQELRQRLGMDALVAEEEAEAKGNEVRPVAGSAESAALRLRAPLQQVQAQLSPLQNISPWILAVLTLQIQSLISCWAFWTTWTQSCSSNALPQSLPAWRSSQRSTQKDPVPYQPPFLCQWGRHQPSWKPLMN
In short: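 HepG2 cells transiently transfected with multiple cis-element reporter units report endogenous TF activity; 24 h exposure, then reporter mRNA measured by RT-PCR, 6-FAM labelling, HpaI digestion and capillary electrophoresis. Bidirectional fitting versus DMSO.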

[8] = ATG_M_19_TRANS: Attagene TRANS-FACTORIAL HepG2 Assay for M19 Transcription Factor (Internal Marker) (AID 2282974); conditions: HepG2 Attagene TRANS-FACTORIAL M19 internal marker reporter
In short: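 Transfected HepG2 (GAL4-UAS MRTUs), 24 h compound, TriZol RNA, DNase-treated RT, reporter PCR, FAM label, HpaI digest, CE fluorescence; gain vs DMSO.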

[9] = biological target: Estrogen-related receptor gamma (Homo sapiens) (UniProt P62508); experiment: ATG_ERRg_TRANS: Attagene TRANS-FACTORIAL HepG2 Assay for human Estrogen-Related Receptor gamma (ERRg) (AID 2282977); conditions: HepG2 Attagene TRANS reporter, ERRg transactivation;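 further: hits increase reporter signal over DMSO so potencies reflect activators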
Estrogen-related receptor gamma (Homo sapiens), sequence (P62508 whole entry, looked up, the tested form may be a part): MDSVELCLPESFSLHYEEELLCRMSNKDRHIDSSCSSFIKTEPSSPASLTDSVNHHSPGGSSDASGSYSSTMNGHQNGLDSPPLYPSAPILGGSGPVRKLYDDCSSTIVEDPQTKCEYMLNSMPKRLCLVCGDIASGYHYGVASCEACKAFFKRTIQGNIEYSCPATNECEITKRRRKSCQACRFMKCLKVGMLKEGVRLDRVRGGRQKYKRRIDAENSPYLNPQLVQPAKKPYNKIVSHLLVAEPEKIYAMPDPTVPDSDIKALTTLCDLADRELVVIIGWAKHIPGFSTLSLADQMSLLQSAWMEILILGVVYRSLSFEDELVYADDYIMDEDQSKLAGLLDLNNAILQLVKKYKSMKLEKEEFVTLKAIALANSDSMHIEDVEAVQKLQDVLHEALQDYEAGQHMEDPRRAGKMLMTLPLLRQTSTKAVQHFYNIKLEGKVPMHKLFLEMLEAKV
In short: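 Transfect HepG2 with multiple GAL4-UAS reporter transcription units; dose chemicals 24 h; isolate RNA, reverse-transcribe with oligo(dT), PCR-amplify, label with 6-FAM, digest with HpaI; size fragments by capillary electrophoresis. DMSO serves as negative control.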

[10] = biological target: Oxysterols receptor LXR-alpha (Homo sapiens) (UniProt Q13133); experiment: ATG_LXRa_TRANS: Attagene TRANS-FACTORIAL HepG2 Assay for human Liver X Receptor alpha (LXRa) (AID 2282980); conditions: HepG2 Attagene TRANS reporter, LXRa transactivation
Oxysterols receptor LXR-alpha (Homo sapiens), sequence (Q13133 whole entry, looked up, the tested form may be a part): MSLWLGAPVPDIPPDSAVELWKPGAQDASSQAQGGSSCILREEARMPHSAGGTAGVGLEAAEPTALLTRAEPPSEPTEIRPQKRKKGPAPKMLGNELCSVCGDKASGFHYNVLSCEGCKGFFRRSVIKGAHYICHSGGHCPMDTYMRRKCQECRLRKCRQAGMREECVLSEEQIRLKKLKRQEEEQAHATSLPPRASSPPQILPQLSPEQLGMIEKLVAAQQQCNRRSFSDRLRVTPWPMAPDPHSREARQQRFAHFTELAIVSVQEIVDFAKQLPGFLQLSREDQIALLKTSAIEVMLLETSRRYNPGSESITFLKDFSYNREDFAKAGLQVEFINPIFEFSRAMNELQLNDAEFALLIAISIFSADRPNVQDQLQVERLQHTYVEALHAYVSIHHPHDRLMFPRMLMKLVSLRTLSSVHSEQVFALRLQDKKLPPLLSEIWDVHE
In short: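 Read-out: reporter transcript levels by RT-PCR plus capillary electrophoresis, fluorescence intensity. Transiently transfected HepG2, exogenous NR-GAL4 chimera, GAL4-UAS reporters; 24 h compound exposure. Activity = increase over DMSO negative control.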

[11] = biological target: Oxysterols receptor LXR-beta (Homo sapiens) (UniProt P55055); experiment: ATG_LXRb_TRANS: Attagene TRANS-FACTORIAL HepG2 Assay for human Liver X Receptor beta (LXRb) (AID 2282981); conditions: HepG2 Attagene TRANS GAL4-LXRb reporter, mRNA
Oxysterols receptor LXR-beta (Homo sapiens), sequence (P55055 whole entry, looked up, the tested form may be a part): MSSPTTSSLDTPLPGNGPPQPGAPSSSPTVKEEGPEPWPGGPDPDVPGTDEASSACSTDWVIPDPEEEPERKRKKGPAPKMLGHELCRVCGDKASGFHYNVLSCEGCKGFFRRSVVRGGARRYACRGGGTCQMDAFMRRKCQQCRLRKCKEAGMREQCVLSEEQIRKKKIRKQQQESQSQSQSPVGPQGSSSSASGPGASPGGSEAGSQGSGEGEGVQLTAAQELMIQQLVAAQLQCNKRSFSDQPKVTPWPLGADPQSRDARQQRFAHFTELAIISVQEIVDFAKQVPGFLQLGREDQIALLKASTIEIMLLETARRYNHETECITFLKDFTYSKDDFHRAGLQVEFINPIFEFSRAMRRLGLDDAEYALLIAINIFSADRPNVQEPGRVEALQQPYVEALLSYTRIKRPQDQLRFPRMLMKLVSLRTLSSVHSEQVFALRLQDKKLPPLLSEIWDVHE
In short: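 Transient transfection HepG2 (multiplexed RTUs, GAL4-UAS); NR-Gal4 chimera; 24 h exposure; RNA → RT-PCR → 6-FAM primer extension → HpaI → CE; increase vs DMSO.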

[12] = biological target: Hepatocyte nuclear factor 4-alpha (Homo sapiens) (UniProt P41235); experiment: ATG_HNF4a_TRANS: Attagene TRANS-FACTORIAL HepG2 Assay for human Hepatocyte Nuclear Factor 4 alpha (HNF4a) (AID 2282982); conditions: HepG2 HNF4a transactivation reporter, mRNA readout
Hepatocyte nuclear factor 4-alpha (Homo sapiens), sequence (P41235 whole entry, looked up, the tested form may be a part): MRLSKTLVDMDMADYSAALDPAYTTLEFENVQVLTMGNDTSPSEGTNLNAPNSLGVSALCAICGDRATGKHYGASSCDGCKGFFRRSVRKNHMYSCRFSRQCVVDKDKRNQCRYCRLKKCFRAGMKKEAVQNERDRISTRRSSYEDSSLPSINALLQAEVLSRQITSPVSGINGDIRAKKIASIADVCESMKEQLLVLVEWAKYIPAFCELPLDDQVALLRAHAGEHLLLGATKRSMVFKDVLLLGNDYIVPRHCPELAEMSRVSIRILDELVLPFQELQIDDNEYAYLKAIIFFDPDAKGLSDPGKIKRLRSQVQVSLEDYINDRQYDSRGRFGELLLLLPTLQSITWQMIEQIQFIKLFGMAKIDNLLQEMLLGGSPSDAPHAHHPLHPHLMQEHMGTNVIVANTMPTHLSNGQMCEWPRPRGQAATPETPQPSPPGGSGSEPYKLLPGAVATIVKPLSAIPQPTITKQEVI
In short: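 Readout is fluorescent reporter-transcript fragments resolved by capillary electrophoresis after RT-PCR from HepG2 cells dosed for 24 h. Cells carried transfected GAL4-UAS reporter constructs measuring exogenous NR-GAL4 chimera activity; DMSO served as baseline.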

[13] = ATG_M_06_TRANS: Attagene TRANS-FACTORIAL HepG2 Assay for M06 Transcription Factor (Internal Marker) (AID 2282983); conditions: HepG2 Attagene TRANS M06 internal marker reporter
In short: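 After a 24 h chemical treatment of transfected HepG2, RNA underwent DNase I treatment, reverse transcription and reporter-specific PCR; labelled, HpaI-digested products were sized by capillary electrophoresis. Signal increase relative to DMSO defined activity.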

[14] = ATG_M_32_TRANS: Attagene TRANS-FACTORIAL HepG2 Assay for M32 Transcription Factor (Internal Marker) (AID 2282984); conditions: HepG2 Attagene TRANS M32 internal marker reporter;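 further: transcript level of a background control reporter unit measured by RT-PCR and capillary electrophoresis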
In short: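 Measures reporter mRNA induction in human HepG2 liver cells after 24 h chemical treatment. Transcripts from transiently transfected GAL4-UAS reporter units are amplified, fluorescently labelled and sized by capillary electrophoresis; gain of signal relative to DMSO.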

[15] = biological target: Nuclear receptor subfamily 4 group A member 2 (Homo sapiens) (UniProt P43354); experiment: ATG_NURR1_TRANS: Attagene TRANS-FACTORIAL HepG2 Assay for human Nuclear Receptor Related Protein 1 (NURR1) (AID 2282985); conditions: HepG2 Attagene TRANS reporter, mRNA readout
Nuclear receptor subfamily 4 group A member 2 (Homo sapiens), sequence (P43354 whole entry, looked up, the tested form may be a part): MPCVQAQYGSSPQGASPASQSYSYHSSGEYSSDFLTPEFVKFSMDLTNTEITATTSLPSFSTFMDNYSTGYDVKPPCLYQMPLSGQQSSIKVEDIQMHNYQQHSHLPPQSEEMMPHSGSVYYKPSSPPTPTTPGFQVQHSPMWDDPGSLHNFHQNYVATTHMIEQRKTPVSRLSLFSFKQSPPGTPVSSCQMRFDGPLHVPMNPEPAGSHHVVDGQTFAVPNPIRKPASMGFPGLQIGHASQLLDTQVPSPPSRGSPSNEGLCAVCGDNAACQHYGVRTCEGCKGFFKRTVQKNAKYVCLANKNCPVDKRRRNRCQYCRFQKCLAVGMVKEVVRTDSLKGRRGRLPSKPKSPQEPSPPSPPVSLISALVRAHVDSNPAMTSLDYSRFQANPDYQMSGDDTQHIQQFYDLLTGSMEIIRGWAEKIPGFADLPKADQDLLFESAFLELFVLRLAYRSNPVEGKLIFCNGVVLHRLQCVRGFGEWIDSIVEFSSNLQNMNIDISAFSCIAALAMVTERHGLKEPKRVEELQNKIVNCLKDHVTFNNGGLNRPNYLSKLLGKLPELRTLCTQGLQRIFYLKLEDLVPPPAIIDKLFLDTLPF
In short: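 Transient transfection of HepG2, human liver cells, with multiple GAL4-UAS reporter transcription units. Cells dosed 24 h, RNA isolated, reverse-transcribed, PCR-amplified, FAM-labelled, HpaI-digested, sized by capillary electrophoresis. DMSO served as negative control.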

[16] = biological target: Transcriptional activator Myb (Homo sapiens) (UniProt P10242); experiment: ATG_Myb_CIS: Attagene CIS-FACTORIAL HepG2 Assay for human Myeloblastosis (Myb) Proto-Oncogene Transcription Factor (AID 2282986; active means hit-call score of the fitted dose curve at least 0.9, where 1 is the maximum; inactive means score below 0.9); conditions: HepG2 Attagene CIS-FACTORIAL Myb reporter transcription; actives raise or lower the signal
Transcriptional activator Myb (Homo sapiens), sequence (P10242 whole entry, looked up): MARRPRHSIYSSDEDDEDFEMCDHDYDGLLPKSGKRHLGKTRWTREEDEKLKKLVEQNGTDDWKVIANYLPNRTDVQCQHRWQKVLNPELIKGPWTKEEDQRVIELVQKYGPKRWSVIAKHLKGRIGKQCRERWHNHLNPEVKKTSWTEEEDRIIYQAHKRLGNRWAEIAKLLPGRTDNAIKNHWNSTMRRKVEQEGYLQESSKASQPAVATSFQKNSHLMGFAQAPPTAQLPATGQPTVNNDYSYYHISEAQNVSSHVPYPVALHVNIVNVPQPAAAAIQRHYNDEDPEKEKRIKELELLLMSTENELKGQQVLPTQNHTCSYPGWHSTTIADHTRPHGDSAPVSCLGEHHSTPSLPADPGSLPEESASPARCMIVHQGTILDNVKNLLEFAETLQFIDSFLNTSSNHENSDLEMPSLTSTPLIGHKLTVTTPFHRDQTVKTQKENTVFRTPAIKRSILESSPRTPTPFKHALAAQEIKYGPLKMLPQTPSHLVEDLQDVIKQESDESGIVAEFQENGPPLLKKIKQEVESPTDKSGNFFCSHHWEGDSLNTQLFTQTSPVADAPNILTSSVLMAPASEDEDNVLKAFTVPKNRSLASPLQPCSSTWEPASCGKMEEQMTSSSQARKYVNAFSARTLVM
In short: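 After 24 h of compound dosing, total RNA from transfected HepG2 cells is reverse-transcribed and the reporter sequences amplified, labeled and separated by capillary electrophoresis. Values come from bidirectional fitting against DMSO.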

[17] = biological target: Glucocorticoid receptor (Homo sapiens) (UniProt P04150); experiment: ATG_GR_TRANS: Attagene TRANS-FACTORIAL HepG2 Assay for human Glucocorticoid Receptor (GR) (AID 2282978); conditions: HepG2 Attagene TRANS GR reporter, mRNA transcription;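 further: activators score as hits since higher reporter transcript over DMSO is fitted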
In short: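 After 24 h incubation with test chemical, transfected HepG2 cells were lysed for RNA; reporter cDNA was amplified, FAM-labelled, HpaI-digested and sized on a capillary analyser. Signal gain relative to DMSO was scored.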

[18] = biological target: Bile acid receptor (Homo sapiens) (UniProt Q96RI1); experiment: ATG_FXR_TRANS: Attagene TRANS-FACTORIAL HepG2 Assay for Farnesoid X Receptor (FXR) (AID 2282979); conditions: HepG2 Attagene TRANS FXR-GAL4 reporter transcription;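 further: hits raise reporter mRNA above DMSO so AC50 marks FXR activation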
Bile acid receptor (Homo sapiens), sequence (Q96RI1 whole entry, looked up, the tested form may be a part): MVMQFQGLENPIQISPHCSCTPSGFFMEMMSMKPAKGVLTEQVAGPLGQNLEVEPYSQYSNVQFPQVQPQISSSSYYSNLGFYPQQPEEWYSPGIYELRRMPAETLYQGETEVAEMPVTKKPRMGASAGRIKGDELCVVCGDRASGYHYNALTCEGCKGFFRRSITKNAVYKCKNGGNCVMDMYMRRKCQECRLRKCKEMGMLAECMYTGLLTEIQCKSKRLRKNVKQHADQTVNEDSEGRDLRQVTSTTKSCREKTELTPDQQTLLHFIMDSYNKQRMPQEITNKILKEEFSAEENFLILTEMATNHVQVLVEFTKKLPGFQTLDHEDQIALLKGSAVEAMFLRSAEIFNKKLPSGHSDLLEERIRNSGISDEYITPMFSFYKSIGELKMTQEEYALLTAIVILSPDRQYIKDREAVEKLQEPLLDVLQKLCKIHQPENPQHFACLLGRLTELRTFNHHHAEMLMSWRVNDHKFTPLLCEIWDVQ
In short: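 Read-out: fluorescent reporter transcripts quantified by capillary electrophoresis after RT-PCR of total RNA. Source cells were HepG2 transiently carrying chimeric NR-GAL4 plus GAL4-UAS reporter units, dosed 24 h. Activity fitted upward relative to DMSO baseline.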

[19] = biological target: Steroid hormone receptor ERR1 (Homo sapiens) (UniProt P11474); experiment: ATG_ERRa_TRANS: Attagene TRANS-FACTORIAL HepG2 Assay for human Estrogen-Related Receptor alpha (ERRa) (AID 2282971); conditions: HepG2 Attagene TRANS reporter, ERRa transactivation
In short: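 Transfected HepG2, 24 h dosing, ERRa-Gal4 chimera driving GAL4-UAS reporter. Readout: reporter mRNA via RT-PCR plus capillary electrophoresis (fluorescence). Positive direction vs DMSO control.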

[20] = ATG_GAL4_TRANS: Attagene TRANS-FACTORIAL HepG2 Assay for GAL4 (Internal Marker) (AID 2282976); conditions: HepG2 Attagene TRANS GAL4 internal marker reporter
In short: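 RT-PCR/capillary electrophoresis readout of reporter mRNA. HepG2, transient MRTU transfection (GAL4-UAS reporters), 24 h compound exposure. Background-control endpoint, positive direction vs DMSO baseline.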

Measured: AC50

OCCC(F)(F)C(F)(F)C(F)(F)C(F)(F)C(F)(F)C(F)(F)C(F)(F)C(F)(F)F
inactive: [1] | [2] | [3] | [5] | [6] | [8] | [9] | [10] | [11] | [12] | [13] | [14] | [15] | [16]
active: [1] 33.4 µM | [4] 25.8 µM and 150 µM | [6] 7.75 µM | [7] 48.2 µM and 112 µM

CC1=C(/C=C/C(C)=C/C=C/C(C)=C/C(=O)O)C(C)(C)CCC1
active: [1] 23.7 µM and 102 µM | [4] 6.62 µM and 11.9 µM | [7] 44.3 µM and 8.86 µM | [15] 57.2 nM and 278 nM
inactive: [2] | [3] | [8] | [17] | [10] | [11] | [13] | [14] | [16]

Nc1cccc2c(N)cccc12
not listed: [9] | [10] | [12] | [13] | [19] | [20]
inactive: all other assays above

CCCCCCCCCCCCCCCS(=O)(=O)Oc1ccccc1
not listed: [8] | [9] | [10] | [14] | [15] | [17] | [19] | [20]
inactive: all other assays above

CCc1nn(C2CCCCC2)c2cc(C3(C#N)CCC(C(=O)O)CC3)ccc12 (stereo unspecified)
active: [1] 52.3 µM | [4] 48.7 µM
not listed: [5] | [8] | [10] | [11] | [12] | [19] | [20]
inactive: all other assays above

CCCCCCC(=O)O
inactive: all assays above

OC1CCC(C2CCCCC2)CC1 (stereo unspecified)
not listed: [5] | [6] | [9] | [12]
inactive: all other assays above

CC(C)CCCCCCOC(=O)CCCCC(=O)OCCCCCCC(C)C
inactive: [1] | [2] | [3] | [4] | [7] | [8] | [20] | [10] | [13] | [16]

C=C(C)C(=O)OCCC(F)(F)C(F)(F)C(F)(F)C(F)(F)C(F)(F)C(F)(F)F
active: [6] 38.4 µM and 49.2 µM
not listed: [9] | [10] | [12] | [13] | [19]
inactive: all other assays above
